# Most compounds without a hit are left out; they make up all but 2.2% or so of the library.
# Myeloid diff MLP: promotes myeloid progenitor differentiation; ER-HoxA9 myeloid progenitors, lysozyme-GFP differentiation, flow cytometry; calls only at 10 µM; 1% of 360,000 active;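 active = normalized GFP-positive differentiation at or above the plate's own cutoff, the solvent-only control mean plus 3 SD; inconclusive = no clear call, values can overlap the other calls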;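 note: cells exposed to compound for four days before flow analysis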
# Cardiac RTF inh: cardiac RTF calcium desensitization | P19429+P45379 | IANBD-labeled cardiac RTF, Ca2+ fluorescence | inhibition, % at 7.15 µM | 0.12% of 340,000 active;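 active = inhibition above the mean inhibition of all tested compounds plus 3 SD, cut at about 17% in these data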;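 note: assay run at fixed EC70 calcium of 1.6 mM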
# RTF Ca sens act: cardiac RTF calcium sensitization; 0.24% of 340,000 active; activation, % at 7.2 µM; AID 493008; IANBD-labeled TnC RTF fluorescence at EC20 calcium; 0% EC20 calcium, 100% full calcium; P19429+P45379;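 active = activation above the mean over all tested compounds plus 3 SD, cut at about 30% in these data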;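 note: rise in fluorescence read as greater calcium sensitivity of cardiac thin filaments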
# CRFR2-BP ag: agonists of human CRF-binding protein/CRF-R2 receptor complex | 0.46% of 350,000 active | AID 588473 | activation, % at 13.2 µM | HEK293 CRF-R2/CRF-BP, calcium dye fluorescence (FLIPR); percent of saturating CRF peptide response;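 active = activation of at least 50%, plus an integration ratio under a set limit after plate pattern correction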;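 note: plate controls were neutral control wells without compound for no effect and CRF at EC100 for full effect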
# CRFBP-R2 block: CRF-BP/CRF-R2 complex antagonism. HEK293 CRF-R2/CRF-BP, CRF-induced calcium fluorescence. inhibition, % at 11.8 µM. 0.59% of 350,000 active;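 active = inhibition of the ligand-induced calcium signal above about 50% at the single tested concentration, limit read from the data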
# The depositor's hits bear a star; i = inactive; ? = inconclusive; · = not tested or not shown; + = active, no number.
SMILES,Myeloid diff MLP,Cardiac RTF inh,RTF Ca sens act,CRFR2-BP ag,CRFBP-R2 block
C[C@]12CCC(=O)CC1CCC1C2CC[C@@]2(C)C1CC[C@@]21CCO1 (stereo partly drawn),+,-2,-6,-1,9
CCOc1ccc(C2/C(=C(\O)c3ccc4c(c3)OCCO4)C(=O)C(=O)N2CCCN2CCOCC2)cc1 (stereo not drawn),i,-2,0,1,55*
Cc1ccc(S(=O)(=O)c2cc(Nc3ccccc3)ccc2O)cc1,i,-2,-7,1,-5
COC1C(CO)OC(n2c3c(Cl)cccc3c3c4c(c5c6cccc(Cl)c6[nH]c5c32)C(=O)NC4=O)C(O)C1O (stereo not drawn),?,-39,21,67*,-75
C=CCOC(=O)C1=C[C@H](C(C)(C)C)[C@@H](CCCO)[C@H](OCC)O1,i,-9,-1,1,5
COc1cc(/C=C(\C#N)c2nc3ccccc3[nH]2)cc(OC)c1O,i,-46,32*,164*,-205
Cc1ccccc1Oc1cc(-n2ncc(Cl)c(Cl)c2=O)ncn1,?,-22,1,-1,65*
c1ccc(-c2nnc(-c3ccco3)n2-c2ccccc2)cc1,i,4,1,2,39
Cc1ccc2c(c1)/C(=N/N1C(=O)c3ccccc3C1=O)C(=O)N2,i,-4,6,-2,31
CC1CC(C)CN(S(=O)(=O)c2ccc3c(c2)CCN3C(=O)C2CC2)C1 (stereo not drawn),i,-4,-8,-1,7
CCOC(=O)c1cn(Cc2ccccc2)c(C(=O)OC(C)(C)C)c1O,i,-15,-9,62*,-1
Cc1ccnn1CCC(=O)N1CCCC(Nc2ccc(C(C)C)cc2)C1 (stereo not drawn),i,·,·,-1,-4
CC(C)Nc1nc(NC(C)C)nc(NS(=O)(=O)c2ccc(N)cc2)n1,i,-3,-2,-1,-6
C=CCn1c(=O)[nH]c2nc3cc(N=CN(C)C)c(C)cc3nc2c1=O,i,-141,131*,144*,-76
CN(C)S(=O)(=O)c1cccc(C(=O)Nc2n[nH]c(C(F)(F)F)n2)c1,i,0,8,1,-38
CSc1nnc(CCCCCCCCc2nnc(SC)o2)o1,i,-6,4,2,6
O=C(Nc1cc(Cl)c(O)c(Cl)c1)C1CCCO1 (stereo not drawn),i,-8,6,-1,-6
Cn1nc(-c2ccc(Cl)cc2)c2cc(C(=O)NCCN3CCOCC3)sc21,i,-3,9,0,-7
CN(Cc1ccccc1)C(=O)c1[nH]cnc1C(=O)NCC(=O)OCc1ccccc1,i,-2,2,0,2
CN(C)c1ccc2nc3c(=O)[nH]c(=O)nc-3n(CC(O)C(O)C(O)CO)c2c1 (stereo not drawn),i,-174,125*,43,-47
COc1cc(C2NC(=O)NC(C)=C2C(=O)OC(C)C)ccc1OC(=O)c1ccco1 (stereo not drawn),i,-4,4,-2,20
COC(=O)c1ccc2nc(NC(=O)COC(=O)CSc3nc(C)cc(C)n3)sc2c1,i,10,5,0,-2
COc1ccc(CCNC(=O)CN(c2ccc(OC)c(OC)c2)S(=O)(=O)c2ccc(C)cc2)cc1,+,-1,-4,-1,-4
CN(C)CCOC(c1ccccc1)c1ccccc1 (tested in a mixture with another compound),+,i,i,i,i
O=C(CCl)N1c2ccccc2CCc2ccccc21,+,-8,-1,·,·
SMILES,Myeloid diff MLP,Cardiac RTF inh,RTF Ca sens act,CRFR2-BP ag,CRFBP-R2 block
CCCCN(C(=O)CSc1ncn[nH]1)c1c(N)n(Cc2ccccc2)c(=O)[nH]c1=O,i,1,2,-1,70*
COCCN=c1scc(C)n1/N=C/C1CC2C=CC1C2 (stereo not drawn),i,-6,5,1,1
C=CCn1c(SCC(=O)c2cccs2)nc2sc(C)c(C)c2c1=O,+,-6,0,5,17
O=C(CCC(=O)n1ncc2ccccc21)NCc1ccc(F)cc1,i,-5,1,2,6
Nc1ncnc2c1ncn2[C@@H]1O[C@H](CNCC#Cc2ccccc2)[C@@H](O)[C@H]1O,+,-7,-2,1,-12
Nc1c(C(=O)c2ccccc2)sc2snc(SCC(=O)c3ccccc3)c12,+,-4,-2,20,-9
Cc1ccc(OCCOC(=O)Cn2nc(C)c([N+](=O)[O-])c2C)cc1,i,9,2,3,54*
Cc1ccc(N2CC(C(=O)Nc3nc4ccc(S(C)(=O)=O)cc4s3)CC2=O)cc1 (stereo not drawn),i,9,2,1,-4
O=C(O)Cc1ccc(S(=O)(=O)N2CCCC2)s1,i,-4,-9,3,1
C[C@H]1CN([C@@H](C)CO)C(=O)CCCn2nncc2CO[C@H]1CN(C)S(=O)(=O)c1ccc(F)cc1,i,·,·,1,-11
CC(/C=C1\SC(=S)N(CC(=O)N2CCN(c3ccccc3)CC2)C1=O)=C\c1ccccc1,i,-3,0,-2,0
COc1ccc(C(C)(O)c2nc(-c3ccncc3)cs2)cc1 (stereo not drawn),+,·,·,·,·
COc1ccc(CNC(=O)Cc2c(C(=O)O)[nH]c3ccccc23)cc1,i,-11,3,1,-10
COc1ccc(N(CC(=O)NCC2CCCO2)S(=O)(=O)c2ccccc2)cc1OC (stereo not drawn),i,1,-3,0,0
Cc1ccc(NC(=O)C(C)N2C(=O)c3ccccc3C2=O)c(C)c1 (stereo not drawn),i,-2,0,0,6
Cc1ccsc1C1CC(=O)Nc2ccccc2S1 (stereo not drawn),+,-6,-3,0,-5
CCCCCCCCNC(=O)/C(C#N)=C/c1ccccc1[N+](=O)[O-],i,-8,11,62*,-97
COc1ccc(NC(=O)Cn2nnc(-c3ccccc3NC(=O)c3ccco3)n2)cc1,+,-18,3,-2,11
Fc1ccc(NCc2cn3ccccc3n2)cc1,+,-14,8,1,-1
Cc1ccc(Cl)cc1N1CCN(C(=O)Cc2c(C(=O)O)[nH]c3ccc(Cl)cc23)CC1,i,-7,3,6,62*
CC1(C(=O)NS(=O)(=O)c2ccccc2C(F)(F)F)CCN1C(=O)CCC1CCCC1 (stereo not drawn),i,·,·,·,·
CCOc1ccc(NS(=O)(=O)c2ccc3c(c2)N(C(C)=O)CC3)cc1,i,4,11,-1,3
CCOc1cc(NC(=O)c2ccccc2C)c(OCC)cc1NC(=O)C1=Cc2ccccc2OC1,i,-18,4,1,22
COC(=O)CSC1=NS(=O)(=O)c2ccccc21,i,-16,-3,-10,92*
Cc1cc2c3c(c1)C1(C(=O)N3C(C)(C)CC2C)C(C#N)=C(N)Oc2n[nH]c(C)c21 (stereo not drawn),i,5,-6,0,-30
Cc1ccnc(NCc2ccc(Cl)cc2)c1,i,-3,2,0,-9
